# Measurements published in PubChem BioAssay (Tox21).
# Several values for one entry are separate records, joined by “and”; a condition that tells them apart may be missing. Identical values can stand only once. Results filed as inconclusive are left out. Where a call stands in place of a potency, no number is given. Where a structure was tested more than once in an assay, its records may differ in their call. Activity calls are given as the source filed them. Unless noted, calls come from the whole dose curve; as a rule, active = well fitted curve in the direction sought with a large enough effect in the repeat runs; inconclusive = weak or mixed curves; inactive = no such curve, though single readings can be large; an effect the other way counts as inactive or inconclusive.
# Experiments:
# [1] = qHTS assay for small molecule agonists of the p53 signaling pathway (AID 651631; calls by dose curve; note: nearly all actives have a fitted effect of over 15% in size; note: potency is the fitted concentration of half-maximal effect)
# How it was run: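 Agonist mode screen using a stably integrated beta-lactamase gene under p53 response elements in HCT-116 cells. Compound exposure lasts 16 h at 37 °C; fluorescence intensity is measured following 2 h FRET substrate loading.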
# [2] = qHTS assay for small molecules that induce genotoxicity in human embryonic kidney cells expressing luciferase-tagged ATAD5 (AID 651632); note: nearly all actives have a fitted effect of over 15% in size
# How it was run: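 A rise in luciferase signal from ATAD5-tagged HEK293T cells marks genetic stress. Cells were exposed to compounds for 16 hr at 37C, 5% CO2, then luciferase was quantified after a 30 min room-temperature incubation with Amplite.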
# [3] = qHTS assay for small molecule agonists of the p53 signaling pathway - cell viability (AID 651633; calls by dose curve; note: nearly all actives have a fitted effect of over 30% in size; note: potency is the fitted concentration of half-maximal effect)
# How it was run: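 p53RE-bla cells were treated with compound for 16 hours at 37 C. Cytotoxicity was then measured as CellTiter-Glo luminescence after 30 min at room temperature.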
# [4] = qHTS assay for small molecules that induce genotoxicity in human embryonic kidney cells expressing luciferase-tagged ATAD5 - cell viability (AID 651634; calls by dose curve; note: nearly all actives have a fitted effect of over 25% in size)
# How it was run: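 Cytotoxicity counter-readout: after 15.5 hr compound treatment at 37C, live-cell protease activity in ATAD5-luciferase HEK293T cells measured by CellTiter-Fluor fluorescence, 30 min development at 37C.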
# [5] = qHTS assay for small molecule disruptors of the mitochondrial membrane potential (AID 720635); note: potency is the fitted concentration of half-maximal effect
# How it was run: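 HepG2 cells exposed to compound 1 hr at 37C, then Mito-MPS dye 30 min. Ratio read of aggregate (540/590 nm) versus monomer (490/535 nm) fluorescence.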
# [6] = qHTS assay to test for compound auto fluorescence at 590 nm (red) in HepG2 cells (AID 720674)
# How it was run: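 Fluorescence at 590 nm emission following 540 nm excitation was recorded from HepG2 wells one hour after compound transfer, with DMSO-only wells as vehicle and Rose Bengal sodium equivalency as the scale.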
# [7] = qHTS assay to test for compound auto fluorescence at 535 nm (green) in HepG2 cells (AID 720675)
# [8] = qHTS assay to test for compound auto fluorescence at 460 nm (blue) in HEK293 cells (AID 720678); note: potency is the fitted concentration of half-maximal effect
# How it was run: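 Triamterene serves as the blue fluorophore standard. Compound signal at 405/460 nm is read in HEK293 wells (2,000 cells, 10% dialyzed FBS) after overnight treatment at 37C.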
# [9] = qHTS assay to test for compound auto fluorescence at 590 nm (red) in HEK293 cells (AID 720679)
# How it was run: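 We plated HEK293 cells in 10% dialyzed FBS medium, let them adhere for 4-5 hr, then added 23 nL compound. Overnight at 37C and 5% CO2 preceded fluorescence measurement at 540/590nm.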
# [10] = qHTS assay to test for compound auto fluorescence at 535 nm (green) in HEK293 cells (AID 720680)
# [11] = qHTS assay to test for compound auto fluorescence at 460 nm (blue) in HEK293 cell free culture (AID 720681); note: potency is the fitted concentration of half-maximal effect
# How it was run: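 Compounds were added to cell-free DMEM with 10% FBS and fluorescence read directly. The blue channel used 405 nm excitation and 460 nm emission, with triamterene as the reference fluorophore.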
# [12] = qHTS assay to test for compound auto fluorescence at 535 nm (green) in HEK293 cell free culture (AID 720682)
# How it was run: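 No cells present: wells hold DMEM supplemented with 10% FBS, into which compound or vehicle is pinned. Green emission is then recorded (485 nm excitation, 535 nm emission) and scaled to fluorescein.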
# [13] = qHTS assay to test for compound auto fluorescence at 590 nm (red) in HEK293 cell free culture (AID 720683)
# How it was run: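 Cell-free wells of DMEM with 10% FBS received compound, and intrinsic fluorescence was read at excitation/emission 540/590 nm. Values expressed as equivalence to Rose Bengal sodium.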
# [14] = qHTS assay to test for compound auto fluorescence at 590 nm (red) in HepG2 cell free culture (AID 720684)
# How it was run: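 Auto fluorescence equivalency versus Rose Bengal sodium, red channel Ex/Em 540/590 nm; compounds in cell-free MEM/10% FBS; DMSO vehicle control.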
# [15] = qHTS assay to test for compound auto fluorescence at 460 nm (blue) in HepG2 cell free culture (AID 720685); note: potency is the fitted concentration of half-maximal effect
# How it was run: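 Cell-free plates of MEM plus 10% FBS received 23 nL compound or DMSO vehicle; blue-channel (405/460 nm) intensity scored against triamterene as reference fluorophore.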
# [16] = qHTS assay to test for compound auto fluorescence at 535 nm (green) in HepG2 cell free culture (AID 720686)
# [17] = qHTS assay to test for compound auto fluorescence at 460 nm (blue) in HepG2 cells (AID 720687); note: potency is the fitted concentration of half-maximal effect
# How it was run: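 HepG2 cells in MEM with 10% FBS, attached overnight at 37 C, were exposed to compound or DMSO for 1 hr at 37 C, 5% CO2. Blue fluorescence was read at 405/460 nm, with triamterene as reference fluorophore.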
# [18] = target: Glucocorticoid receptor (Homo sapiens) (UniProt P04150); assay: qHTS assay to identify small molecule agonists of the glucocorticoid receptor (GR) signaling pathway (AID 720691; active = well fitted activation curve with a large enough effect in the signal ratio in the repeat runs, not every such curve was filed as active; the % refers to the signal ratio)
# How it was run: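 Agonist-mode qHTS in HeLa cells stably expressing a glucocorticoid-response-element beta-lactamase reporter. Fluorescence intensity read with FRET substrate (2 h, room temperature) after 18 h compound treatment at 37 C.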
# [19] = target: Glucocorticoid receptor (Homo sapiens) (UniProt P04150); assay: qHTS assay to identify small molecule antagonists of the glucocorticoid receptor (GR) signaling pathway (AID 720692; active = well fitted inhibition curve with a large enough effect in the signal ratio in the repeat runs, not every such curve was filed as active; the % refers to the signal ratio)
# How it was run: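 Inhibition of dexamethasone-driven (5 nM final) beta-lactamase expression was measured in GRE-reporter HeLa cells over 18 h at 37C. Fluorescence was read after 2 h with the B/G FRET substrate at room temperature.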
# [20] = qHTS assay for small molecule disruptors of the mitochondrial membrane potential - cell viability (AID 720634; calls by dose curve;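 note: human HepG2 liver cancer cells; series mostly up to about 83 µM; nearly all actives have a fitted effect of over 20% in size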)
# How it was run: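 Cytotoxicity was quantified from ATP content by CellTiter-Glo luminescence in the same wells as the MMP dye read-out. HepG2 (2,000 cells/well) were plated overnight and exposed to compounds for 1 hr at 37 C.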
# Tags give direction and shape of the fitted curve or compound fluorescence and quenching.
# Glucocorticoid receptor (Homo sapiens), sequence (P04150 whole entry, looked up): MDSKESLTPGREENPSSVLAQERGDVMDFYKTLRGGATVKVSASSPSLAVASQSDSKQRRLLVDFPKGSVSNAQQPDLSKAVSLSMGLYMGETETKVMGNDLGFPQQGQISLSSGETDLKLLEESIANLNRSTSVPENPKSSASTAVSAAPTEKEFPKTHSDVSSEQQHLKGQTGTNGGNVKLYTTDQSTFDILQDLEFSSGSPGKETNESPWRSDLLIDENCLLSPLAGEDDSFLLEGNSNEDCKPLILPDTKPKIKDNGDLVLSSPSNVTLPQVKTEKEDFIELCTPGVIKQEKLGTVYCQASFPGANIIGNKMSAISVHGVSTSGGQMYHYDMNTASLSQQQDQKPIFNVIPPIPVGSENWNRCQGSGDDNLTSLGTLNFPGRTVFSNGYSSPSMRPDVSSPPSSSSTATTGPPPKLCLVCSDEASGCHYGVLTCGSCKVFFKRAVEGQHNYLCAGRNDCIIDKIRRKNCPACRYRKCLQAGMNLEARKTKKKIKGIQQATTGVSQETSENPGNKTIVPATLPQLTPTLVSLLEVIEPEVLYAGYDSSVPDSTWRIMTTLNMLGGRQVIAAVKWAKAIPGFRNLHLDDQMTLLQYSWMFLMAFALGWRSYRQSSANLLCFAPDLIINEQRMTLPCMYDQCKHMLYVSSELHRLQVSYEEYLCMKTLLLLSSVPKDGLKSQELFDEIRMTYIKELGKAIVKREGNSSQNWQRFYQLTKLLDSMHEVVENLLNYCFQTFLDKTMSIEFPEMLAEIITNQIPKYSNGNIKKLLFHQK
smiles,measurement,setting,value
N=C(N=C(N)N)N1CCOCC1,Potency,[1],inactive
same,Potency,[2],inactive
same,Potency,[3],inactive
same,Potency,[4],inactive
same,Potency,[5],inactive
same,"fluorescence, relative to Rose Bengal",[6],0.372% [at 18.6 µM] (inactive)
same,"fluorescence, % of fluorescein control",[7],-0.084% [at 18.6 µM] (inactive)
same,"fluorescence, % of triamterene",[8],-0.223% [at 18.6 µM] (inactive)
same,"fluorescence, % of fluorescent control",[9],0.0856% [at 18.6 µM] (inactive)
same,"fluorescence, % of fluorescein",[10],-0.0392% [at 18.6 µM] (inactive)
same,"fluorescence, % of fluorescent control",[11],0.0143% [at 18.6 µM] (inactive)
same,activity change,[12],-0.0209% [at 18.6 µM] (inactive)
same,"fluorescence, % of fluorescent control",[13],0.292% [at 18.6 µM] (inactive)
same,"fluorescence, % of Rose Bengal",[14],0.0286% [at 18.6 µM] (inactive)
same,"fluorescence, % of fluorescent control",[15],0.021% [at 18.6 µM] (inactive)
same,"fluorescence, % of fluorescein control",[16],-0.0914% [at 18.6 µM] (inactive)
same,"fluorescence, % of fluorescent control",[17],0.133% [at 18.6 µM] (inactive)
same,Potency,[18],inactive
same,Potency,[19],inactive
Nc1nc(N)c2nc(CNc3ccc(C(=O)N[C@@H](CCC(=O)O)C(=O)O)cc3)cnc2n1,Potency,[1],inactive and 57.1 nM (active)
same,Potency,[2],inactive
same,Potency,[3],inactive and 45.3 nM (active)
same,Potency,[4],inactive
same,Potency,[20],inactive
same,outcome,[6],inactive
same,outcome,[7],inactive
same,Potency,[8],inactive and 39.8 µM [fluorescent] (active)
same,outcome,[9],inactive
same,outcome,[10],inactive
same,Potency,[11],39.8 µM (active)
same,outcome,[12],inactive
same,outcome,[13],inactive
same,outcome,[14],inactive
same,Potency,[15],35.5 µM [fluorescent] (active)
same,Potency,[17],39.8 µM [fluorescent] (active)
same,Potency,[18],inactive
same,Potency,[19],inactive
N#Cc1cc2ccccc2c2ccccc12,Potency,[1],inactive
same,Potency,[2],inactive
same,Potency,[3],inactive
same,Potency,[4],inactive
same,Potency,[5],38.8 µM (active)
same,outcome,[6],inactive
same,Potency,[8],inactive
same,outcome,[9],inactive
same,outcome,[10],inactive
same,Potency,[11],inactive
same,outcome,[12],inactive
same,outcome,[13],inactive
same,outcome,[14],inactive
same,Potency,[15],inactive
same,outcome,[16],inactive
same,Potency,[17],inactive
CC(C)(C)C1CCCCC1O (configuration not stated),Potency,[1],inactive
same,Potency,[2],inactive
same,Potency,[3],inactive
same,Potency,[4],inactive
same,Potency,[5],inactive
same,outcome,[6],inactive
same,outcome,[7],inactive
same,outcome,[9],inactive
same,outcome,[10],inactive
same,Potency,[11],inactive
same,outcome,[12],inactive
same,outcome,[13],inactive
same,outcome,[14],inactive
same,Potency,[15],inactive
same,outcome,[16],inactive
same,Potency,[17],inactive
same,Potency,[18],inactive
CCCCCCc1ccc(N)cc1,Potency,[1],inactive
same,Potency,[2],inactive
same,Potency,[3],inactive
same,Potency,[4],inactive
same,Potency,[20],inactive
same,outcome,[6],inactive
same,outcome,[7],inactive
same,Potency,[8],inactive
same,outcome,[9],inactive
same,outcome,[10],inactive
same,Potency,[11],inactive
same,outcome,[13],inactive
same,outcome,[14],inactive
same,Potency,[15],inactive
same,outcome,[16],inactive
same,Potency,[17],inactive
NC[C@H]1O[C@H](O[C@H]2[C@H](O)[C@@H](O[C@H]3O[C@H](CO)[C@@H](O)[C@H](N)[C@H]3O)[C@H](N)C[C@@H]2N)[C@H](O)[C@@H](O)[C@@H]1O,Potency,[1],inactive
same,Potency,[2],inactive
same,Potency,[4],inactive
same,Potency,[20],inactive
same,"ratio activity, negative = MMP loss",[5],0.685% [at 8.08 µM] (inactive)
same,"fluorescence, relative to Rose Bengal",[6],-0.029% [at 18.6 µM] (inactive) and 0.338% [at 3.72 µM] (inactive)
same,"fluorescence, % of fluorescein control",[7],-0.0979% [at 18.6 µM] (inactive) and 0.0187% [at 3.72 µM] (inactive)
same,"fluorescence, % of triamterene",[8],0.0195% [at 18.6 µM] (inactive) and -0.0441% [at 3.72 µM] (inactive)
same,"fluorescence, % of fluorescent control",[9],0.0121% [at 18.6 µM] (inactive) and -0.0907% [at 3.72 µM] (inactive)
same,"fluorescence, % of fluorescein",[10],-0.0192% [at 18.6 µM] (inactive) and 0.0982% [at 3.72 µM] (inactive)
same,"fluorescence, % of fluorescent control",[11],0.0354% [at 18.6 µM] (inactive) and -0.129% [at 3.72 µM] (inactive)
same,"fluorescence, % of fluorescent control",[13],0.0769% [at 18.6 µM] (inactive) and -0.256% [at 3.72 µM] (inactive)
same,"fluorescence, % of Rose Bengal",[14],-0.276% [at 18.6 µM] (inactive) and 0.0159% [at 3.72 µM] (inactive)
same,"fluorescence, % of fluorescent control",[15],-0.077% [at 18.6 µM] (inactive) and 0.036% [at 3.72 µM] (inactive)
same,"fluorescence, % of fluorescein control",[16],-0.0088% [at 18.6 µM] (inactive) and 0.0013% [at 3.72 µM] (inactive)
same,"fluorescence, % of fluorescent control",[17],0.0301% [at 18.6 µM] (inactive) and -0.0315% [at 3.72 µM] (inactive)
same,Potency,[18],inactive
c1ccc(CNCc2ccccc2)cc1,Potency,[1],inactive
same,Potency,[2],inactive
same,Potency,[3],inactive
same,Potency,[20],inactive
same,outcome,[6],inactive
same,Potency,[8],inactive
same,outcome,[9],inactive
same,outcome,[10],inactive
same,Potency,[11],inactive
same,outcome,[13],inactive
same,outcome,[14],inactive
same,Potency,[15],inactive
same,outcome,[16],inactive
same,Potency,[17],inactive
